According to PubChem BioAssay (Tox21):
Records with an inconclusive call do not appear. Where a call stands in place of a potency, no number is given. Active and inactive are the calls of the source. Calls follow the shape of the dose curve; as a rule, active = well fitted activation curve with a large enough effect in the signal ratio in the repeat runs (not every such curve was filed as active); inconclusive = weak or mixed curves; inactive = flat fitted curve, though single readings scatter; the % refers to the signal ratio.

assay: p53 small molecule agonists, cell-based qHTS assay (AID 1963582); conditions: HCT-116 p53RE-bla reporter, beta-lactamase FRET ratio, 16 h; series mostly up to 66 µM
Source text: National Center for Advancing Translational Sciences [NCATS]
Division of Preclinical Innovation [DPI]
U.S. Environmental Protection Agency [EPA]
National Institutes of Environmental Health Sciences [NIEHS]
National Toxicology Program [NTP]
U.S. Food and Drug Administration [FDA]
p53, a tumor suppressor protein, is activated following cellular insult, including DNA damage and other cellular stresses. The activation of p53 regulates cell fate by inducing DNA repair, cell cycle arrest, apoptosis, or cellular senescence. The activation of p53, therefore, is a good indicator of DNA damage and other cellular stresses. […] The activation of the reporter gene under culture conditions can be detected by fluorescence intensity. This cell line was used to screen the Tox21 10K compound library in a 1536-well plate format and to identify agonists that activate the p53 signaling pathway.
Tox21 Assay Protocol Summary:
The p53RE-bla cells were dispensed at 4,000 cells/5 ul/well in 1536-well black wall/clear bottom plates using a Multidrop dispenser. After the assay plates were incubated at a 37 C/5% CO2 incubator for 5 hours, 23 nL of compounds dissolved in DMSO, positive controls or DMSO only was transferred to the assay plate by a pin tool. The plates were incubated at 37 C for 16 hours. After 1 uL of LiveBLAzerTM B/G FRET substrate was added using a Flying Reagent Dispenser, the plates were incubated at room temperature for 2 hours, and fluorescence intensity was measured by an Envision plate reader.

| Structure (SMILES) | Potency |
| --- | --- |
| COC(CC(C)CCCC(C)(C)O)OC (stereo not given) | inactive |
| CCCCC(O)/C=C(C)/C=C/C=C/C(=O)N1CCCC1=O (stereo not given) | inactive |
| OCCCCl | inactive |
| COC(=O)Cc1cccc2ccccc12 | inactive |
| O=[N+]([O-])c1ccc(CCO)cc1 | inactive |
| CCC(N)(CO)CO | inactive |
| C=C(C)[C@@H]1CC[C@@H](C)C[C@@H]1O | inactive |
| CC(C)(C)S | inactive |
| Nc1cccc2c1CN(C1CCC(=O)NC1=O)C2=O (stereo not given) | inactive |
| O=S(=O)(O)CCCN1CCOCC1 | inactive |
| COC(=O)c1ccc([N+](=O)[O-])cc1 | inactive |
| CCOC(=O)c1c(C)n(C)c2ccc(O)cc12 | inactive |
| CCOC(=O)CCC(C)=O | inactive |
| OCC(CO)N[C@H]1C[C@](O)(CO)[C@@H](O)[C@H](O)[C@H]1O | inactive |
| CCOC(OCC)OCC | inactive |
| C=CCOCC(O)CO (stereo not given) | inactive |
| FC(F)(F)c1ccccc1Cl | inactive |
| Nc1cc(=O)[nH]c(N)n1 | inactive |
| C=CC(C)(CCC=C(C)C)OC(=O)CC (stereo not given) | inactive |
| NCCO | inactive |

| Structure (SMILES) | Potency |
| --- | --- |
| CCCN1CCCC[C@H]1C(=O)Nc1c(C)cccc1C | inactive |
| O=C(Cn1ccnc1[N+](=O)[O-])NCc1ccccc1 | inactive |
| O=C(O)c1cccc(C(F)(F)F)c1 | inactive |
| CC(C)N=C(N)/N=C(\N)Nc1ccc(Cl)cc1 | inactive |
| COC(=O)c1ccc(C)cc1C1=NC(C)(C(C)C)C(=O)N1 (stereo not given) | inactive |
| CC(C)(C)c1ccc(O)c(C(C)(C)C)c1 | inactive |
| C1CN(CCOCCN2CCOCC2)CCO1 | inactive |
| CC(CCC(=O)O)C(=O)O (stereo not given) | inactive |
| O=[N+]([O-])c1ccc2c(c1)Cc1ccccc1-2 | inactive |
| CCOC=C(C(=O)OCC)C(=O)OCC | inactive |
| CCCOCCOCCO | inactive |
| CC(O)C(CO)C(C)O (stereo not given) | inactive |
| Cc1ccc(N=Nc2c(O)ccc3ccccc23)c(C)c1 | inactive |
| CC(C)=O | inactive |
| CS(C)(=O)=O | inactive |
| CC1CCCC(=O)C1=O (stereo not given) | inactive |
| O=C(O)c1cc2ccccc2nc1C(=O)O | inactive |
| Cc1cc(CCC(=O)OCCOCCOCCOC(=O)CCc2cc(C)c(O)c(C(C)(C)C)c2)cc(C(C)(C)C)c1O | inactive |
| CN1C(=O)CC(C)(c2ccccc2)C1=O (stereo not given) | inactive |
| CCCC(C)CCC(C)=O (stereo not given) | inactive |
